Bioassay records (PubChem)
RORgamma inh: blocks mouse ROR gamma transcriptional activity. Drosophila S2 Gal4-RORgamma UAS-luciferase reporter, 20 h. Potency, µM (doses to about 53.6 µM), most hits filed as inhibitors. 310,000 compounds, 5.4% hits; note: nearly all actives have a fitted effect of over 60% in size
Target sequence (P51450 whole entry, looked up, the tested form may be a part): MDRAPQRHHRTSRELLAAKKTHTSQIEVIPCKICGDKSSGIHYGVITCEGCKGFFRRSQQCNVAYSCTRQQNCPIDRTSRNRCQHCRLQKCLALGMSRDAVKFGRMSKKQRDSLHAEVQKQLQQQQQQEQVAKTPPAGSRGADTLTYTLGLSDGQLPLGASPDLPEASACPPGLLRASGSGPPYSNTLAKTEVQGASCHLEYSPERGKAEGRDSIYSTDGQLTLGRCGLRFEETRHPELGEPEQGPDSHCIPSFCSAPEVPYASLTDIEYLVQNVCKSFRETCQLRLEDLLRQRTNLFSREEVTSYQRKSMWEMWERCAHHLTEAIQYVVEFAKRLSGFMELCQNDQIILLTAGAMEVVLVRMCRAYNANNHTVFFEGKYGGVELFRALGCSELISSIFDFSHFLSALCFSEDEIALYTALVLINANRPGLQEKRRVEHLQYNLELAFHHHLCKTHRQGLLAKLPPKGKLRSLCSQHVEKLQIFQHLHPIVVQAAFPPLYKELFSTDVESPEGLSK
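Compounds are pin-transferred onto Drosophila Schneider cells expressing a copper-inducible Gal4–ROR gamma transactivation domain fusion. After 1 hr, copper sulfate is added to 700 uM final; luciferase is read 20 hr later.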
ELG1 DNA repair: ELG1-dependent DNA repair inhibition; HEK293T ELG1-luciferase reporter, luminescence, 16 h; DNA damage induced by 5-fluorouridine; Potency, µM (highest dose often 46.1 µM), most hits filed as inhibitors; 330,000 compounds, 2.3% hits; AID 504467; note: nearly all actives have a fitted effect of over 55% in size
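Luminescence from the luciferase reporter, measured 30 min after ONE-Glo reagent at room temperature, was the read-out. Beforehand, 2,000 cells per well were exposed for 16 hr at 37 °C to 5-fluorouridine together with compound or vehicle.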
DT40 TDP1 CPT: growth inhibition of DT40 Tdp1-/-;hTDP1 cells with camptothecin (screen for TDP1 inhibitors) | chicken DT40 Tdp1-/-;hTDP1 cells + 20 nM CPT, ATP luminescence, 48 h | Potency, µM (series often up to 46.2 µM), actives largely listed as inhibitors | 420,000 compounds, 12% hits; note: nearly all actives have a fitted effect of over 55% in size
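Cell growth measured by CellTiter-Glo luminescence after a minimum 48 h, 37 C compound exposure with 20 nM CPT in Tdp1-knockout DT40 cells stably expressing hTDP1, seeded 400/well; qHTS titration format.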
TDP1 cell noCPT: qHTS for Inhibitors of human tyrosyl-DNA phosphodiesterase 1 (TDP1): qHTS in cells in absence of CPT. AID 686978, 2013. Potency, µM (series often up to 46.2 µM), most hits filed as inhibitors. 420,000 compounds, 15% hits. DT40 Tdp1-/- hTDP1 cells, no CPT, ATP luminescence, 48 h; note: nearly all actives have a fitted effect of over 55% in size
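Growth kinetics read by CellTiter-Glo luminescence after ≥48 hr at 37 °C. Cells: DT40 Tdp1-/- stably carrying human TDP1, 400 per well, compound exposure in the absence of CPT (DMSO vehicle).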
Gal4-VP16 FLuc: counter-screen for ROR gamma inhibitors: Gal4-VP16 reporter. Drosophila S2 Gal4-VP16 UAS-luciferase, luminescence, 20 h. Potency, µM (doses to about 53.6 µM), hits mostly inhibitors. 310,000 compounds, 3.5% hits;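 note: Gal4-VP16 expression switched on by copper sulfate through the metallothionein promoter; nearly all actives have a fitted effect of over 50% in size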
IL-1B inflam inh: inhibitors of inflammasome signaling (IL-1 beta secretion); AID 743279; 360,000 compounds, 4.7% hits; activity change, % at 57.5 µM; THP-1 LPS/ATP IL-1B secretion, AlphaLISA, 16 h; hits give low values; in the data active = activity change below about -50%; inconclusive = mostly about -30% to -49%
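Secreted IL-1B measured by AlphaLISA bead assay after 16 h compound exposure of THP-1 cells; compounds (final up to 57.5 uM) added 1 h before LPS (250 ng/mL) and ATP (1.25 mM) stimulation; lower signal means less secretion.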
A number is an active result; [ ] = dose if it differs, or a comment. Compounds with a hit are over-represented: about 21% of the library has one in this group of screens. Unless noted, calls come from the whole dose curve; as a rule, active = well fitted curve in the direction sought with a large enough effect; inconclusive = small, poorly fitted or top-dose-only effect, or another doubt; inactive = no such curve, though single readings can be large; an effect the other way counts as inactive or inconclusive.

How did CCOc1ccccc1CNS(=O)(=O)c1cnc(N)nc1 do in these assays?
DT40 TDP1 CPT: inactive; TDP1 cell noCPT: inconclusive

How did Cc1cc(NC(=O)Nc2ccc(F)cc2)no1 do in these assays?
RORgamma inh: inactive; ELG1 DNA repair: inactive; DT40 TDP1 CPT: inactive; TDP1 cell noCPT: inactive; Gal4-VP16 FLuc: inactive; IL-1B inflam inh: inactive

Results for CC(C)(C)C(=O)N1CCC[C@H]1C(O)(c1ccccc1)c1ccccc1 ?
RORgamma inh: inconclusive; ELG1 DNA repair: inactive; DT40 TDP1 CPT: inconclusive; TDP1 cell noCPT: inconclusive; Gal4-VP16 FLuc: 22.4µM; IL-1B inflam inh: inactive

How did O=C1/C(=C/c2ccccc2)SC(=S)N1C1CCS(=O)(=O)C1 (stereo unspecified) do in these assays?
RORgamma inh: inactive; ELG1 DNA repair: inconclusive; DT40 TDP1 CPT: 23µM; TDP1 cell noCPT: inconclusive; Gal4-VP16 FLuc: inconclusive; IL-1B inflam inh: inactive

How did COc1ccc(C(=O)Nc2ccc(-c3ccc(C)o3)cc2)cc1S(=O)(=O)N1CCOCC1 do in these assays?
RORgamma inh: inconclusive; ELG1 DNA repair: 15µM; DT40 TDP1 CPT: inconclusive; TDP1 cell noCPT: 21µM; Gal4-VP16 FLuc: inconclusive; IL-1B inflam inh: inactive

Results for CC1CCc2c(sc3nc(CN4CCOCC4)nc(Sc4ccccc4)c23)C1 (stereo unspecified) ?
RORgamma inh: inactive; ELG1 DNA repair: inactive; DT40 TDP1 CPT: inconclusive; TDP1 cell noCPT: 20.6µM; Gal4-VP16 FLuc: inactive; IL-1B inflam inh: inactive

What do the screens show for `COc1ccc(-c2nnc(NC(=O)c3cc(Cl)ccc3Cl)o2)cc1`?
RORgamma inh: 1.1µM; ELG1 DNA repair: inactive; DT40 TDP1 CPT: 16µM; TDP1 cell noCPT: inconclusive; Gal4-VP16 FLuc: 1.4µM; IL-1B inflam inh: inactive

Results for COc1ccc(-n2ccn(CC(=O)NCc3ccc(C)cc3)c(=O)c2=O)cc1OC ?
DT40 TDP1 CPT: inactive; TDP1 cell noCPT: inactive

Results for CCNC(=S)Nc1ccc(OCc2nc3ccccc3s2)cc1 ?
RORgamma inh: 13µM; ELG1 DNA repair: inconclusive; DT40 TDP1 CPT: 16µM; TDP1 cell noCPT: 23µM; Gal4-VP16 FLuc: 16µM; IL-1B inflam inh: inactive

What do the screens show for `C=CCn1c(C)cc(C(=O)CN2NS(=O)(=O)c3ccccc3C2=O)c1C`?
RORgamma inh: inconclusive; ELG1 DNA repair: inconclusive; DT40 TDP1 CPT: 4.61µM; TDP1 cell noCPT: 3.66µM; Gal4-VP16 FLuc: inconclusive; IL-1B inflam inh: inactive

Results for CCN(CC)CCC(c1ccc(N(C)C)cc1)c1c(OC)cc(OC)c2c1OC(=O)CC2c1ccc(OC)cc1 (stereo unspecified) ?
RORgamma inh: inactive; Gal4-VP16 FLuc: inactive

How did CCCCC[C@]12Cc3cc(OC)c(OC)cc3[C@H](O1)c1c(cc(C)oc1=O)O2 do in these assays?
RORgamma inh: inactive[10 µM]; Gal4-VP16 FLuc: inactive[10 µM]

Results for COc1ccc(-c2c3c(=O)n(C)c(=O)n(C)c3c3c(-c4cccc(C)c4)nc4ccccc4n23)cc1 ?
DT40 TDP1 CPT: inconclusive; TDP1 cell noCPT: 20.6µM

Results for N#Cc1ccccc1COc1ccc(/C=C/C(=O)O)cc1 ?
RORgamma inh: 0.18µM; ELG1 DNA repair: inactive; DT40 TDP1 CPT: inactive; TDP1 cell noCPT: inactive; Gal4-VP16 FLuc: 0.71µM; IL-1B inflam inh: inactive

What do the screens show for `Cc1c(C(=O)NCc2ccc3c(c2)OCCO3)sc(=O)n1Cc1ccc2c(c1)OCO2`?
DT40 TDP1 CPT: inconclusive; TDP1 cell noCPT: inconclusive; IL-1B inflam inh: inactive

How did CCn1c(CCCOc2ccc(Cl)cc2Cl)n[nH]c1=S do in these assays?
RORgamma inh: 2.82µM; ELG1 DNA repair: inactive; DT40 TDP1 CPT: inconclusive; TDP1 cell noCPT: inconclusive; Gal4-VP16 FLuc: 3.16µM; IL-1B inflam inh: inactive

What do the screens show for `CC1=C(C)/C(=N\OS(=O)(=O)c2ccccc2)C=CC1=O`?
RORgamma inh: 2.5µM; ELG1 DNA repair: inconclusive; DT40 TDP1 CPT: 0.56µM; TDP1 cell noCPT: 0.56µM; Gal4-VP16 FLuc: 2.5µM; IL-1B inflam inh: -121
